PostGolgi yeast: growth inhibition of a yeast mutant, post-Golgi transport screen; inhibition, % at 10 µM; post-Golgi transport phenotypic cell assay; hit rate 0.9% among 98,000;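 note: yeast cells grown in 1536-well plates; yeast grown about 18 h at 30C before absorbance read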
CYP2C19 activ: activators of human cytochrome P450 2C19 | P33261 | activation factor at 5 µM | recombinant CYP2C19, luciferin-H EGE luminescence; hits give high values; 0 = fully inhibited enzyme, 1 = untreated enzyme | 96,000 tested, under 10 active;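 active = activation factor of at least 2 at 5 µM in the primary screen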
CYP2C9 activ: CYP2C9 (human) activation. P11712. recombinant CYP2C9, luciferin-H conversion, luminescence; hits give high values; factor 1 = untreated enzyme, 0 = blocked. activation factor at 5 µM. hit rate 1.4% among 96,000;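 active = activation factor of 2 or more for CYP2C9 at a 5 µM dose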
PostGolgi ctrl: inhibits growth of the yeast control strain; efflux-deficient yeast background strain, growth absorbance A615, 16 h; AID 738; hit rate 5% among 98,000; inhibition, % at 10 µM
CYP2C19 inh: inhibitors of human CYP2C19; CYP2C19 Supersomes, luciferin-H EGE luminescence, 30 min; inhibition, % at 5 µM; hit rate 21% among 96,000;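 active = CYP2C19 inhibition above a set limit at 5 µM in the primary screen, cut at about 50% in these data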
CYP2C9 inhib: human CYP2C9 inhibition; inhibition, % at 5 µM; hit rate 20% among 96,000; CYP2C9 Supersomes, luciferin-H conversion, luminescence; P11712;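 active = blocking of liver enzyme CYP2C9 beyond about 50% at 5 µM, limit read from the data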
A number is an active result; - = inactive. The list is not random: actives were taken first. Their share in the collection is about 32%. Cut-off read from the data, not from the text of the source, unless noted: active = inhibition above about 30%; inactive = the rest.

SMILES	PostGolgi yeast	CYP2C19 activ	CYP2C9 activ	PostGolgi ctrl	CYP2C19 inh	CYP2C9 inhib
COc1ccc(OC)c(C2NC(=O)c3sc(=S)n(-c4ccccc4)c3N2)c1 (stereo not given)	-	-	-	-	57	62
O=C(CCCc1c[nH]c2ccccc12)N1CCCCCC1	-	-	-	-	98	-
O=C(CSc1nnc(-c2ccncc2)n1Cc1ccco1)c1ccc(Cl)cc1	-	-	-	-	95	92
CCCCN=c1scc(-c2ccc3c(c2)NC(=O)CO3)n1N=C1CCCC1	-	-	-	65	-	-
CCN(CC)C(=O)/C(=C\c1ccc2c(c1)OCO2)NC(=O)c1ccc(Br)cc1	-	-	-	-	-	-
CCCOC(=O)c1ccc2c(c1)C(=O)N(c1ccccc1)C2=O	-	-	-	-	-	-
O=C(c1ccc2c(=O)n(Cc3ccc4c(c3)OCO4)c(=S)[nH]c2c1)N1CCCCC1	-	-	-	-	-	-
COC(=O)C1=C(C)N(CC(C)C)C(=O)C1	-	-	-	-	71.4	-
COc1cc(-c2c(C#N)c(=O)[nH]c3c2c(C)nn3-c2ccccc2)ccc1O	-	-	-	-	-	-
CC(C)(C)c1nnc(NC(=O)NS(=O)(=O)c2ccccc2)s1	-	-	-	-	-	-
CCn1cc(C(=O)NCc2cccc(F)c2)c(=O)c2cc(F)c(N3CCN(C(=O)c4ccco4)CC3)cc21	-	-	-	-	-	84
COc1cccc2sc(Nc3nnc(-c4ccccc4Cl)o3)nc12	-	-	-	-	-	-
COC(=O)c1ccccc1NC(=O)CN(C)S(=O)(=O)c1ccc(OC)c(C)c1	-	-	-	-	100	-
COCc1c(C(=O)OCC(=O)N2c3ccccc3NC(=O)C2(C)C)oc2ccccc12	-	-	-	-	-	-
O=C(O)CCC(=O)N1CCc2cc(S(=O)(=O)Nc3ccc4c(c3)OCCO4)ccc21	-	-	-	-	-	-
CCN(CC)C(=O)c1sc2nc(-c3ccncc3)[nH]c(=O)c2c1C	-	-	-	-	63	-
CCOC(=O)C1=C(C)NC(=O)NC1c1ccco1 (stereo not given)	-	-	-	-	-	-
CC(=O)NC(CCS(C)(=O)=O)C(=O)Nc1ccc(F)cc1Cl (stereo not given)	-	-	-	-	-	-
CC(C)(C)C(=O)/C=C/Nc1ccccc1O	-	-	-	-	-	-
CC(C)NC(=O)c1ccc2c(c1)N(CC(=O)N1CCOCC1)C(=O)C(C)(C)O2	-	-	-	-	-	-
CC(C)NC(=O)CN(CCc1ccccc1)S(C)(=O)=O	-	-	-	-	82.4	-
C=CCn1c(SCc2cccnc2)nnc1-c1ccncc1	-	-	-	-	-	-
COc1ccc(S(=O)(=O)Cc2ccccc2)cc1N	-	-	2.2	-	62	-
CC(C)CN(Cc1cc2ccccc2[nH]c1=O)C(=O)c1cccnc1	-	-	-	-	-	-
O=C(NCc1cc(C(F)(F)F)cc(C(F)(F)F)c1)C12CN(Cc3ccccc3)CC1C(c1cccc([N+](=O)[O-])c1)=NO2 (stereo not given)	-	-	-	-	-	-
SMILES	PostGolgi yeast	CYP2C19 activ	CYP2C9 activ	PostGolgi ctrl	CYP2C19 inh	CYP2C9 inhib
O=C(COC(=O)c1ccc(NS(=O)(=O)c2ccc3c(c2)OCCO3)cc1)NCC1CCCO1 (stereo not given)	-	-	-	-	-	83
Clc1cc(CSc2ccccc2)nc(-c2ccccc2)n1	-	-	-	-	-	52.9
CC(C)Oc1ccc(N2CC(C(=O)OCC(=O)NCc3ccccc3)CC2=O)cc1 (stereo not given)	-	-	-	-	-	-
CC12CC(c3ccccc3O1)N(C(=O)c1ccc(Br)o1)C(=O)N2c1ccccc1 (stereo not given)	-	-	-	-	-	61.9
Cc1ccc(NC(=O)c2ccc(Cl)c(N3C(=O)C=CC3=O)c2)cc1	-	-	-	-	-	61.9
COc1ccc(Cn2c(CCC(=O)O)nc3cccnc32)cc1	-	-	-	-	-	-
Cc1cc(C)c2c(N)c(S(=O)(=O)c3ccccc3)sc2n1	-	-	3	-	56	-
O=C1CC(Cc2ccccc2)C(=O)N1CCCn1ccnc1 (stereo not given)	-	-	-	-	100	69
COc1ccccc1NC(=O)Nc1ccnn1Cc1cccs1	-	-	-	-	63.0	-
CCCN1C(=O)C(O)(CC(=O)c2cccc(OC)c2)c2ccccc21 (stereo not given)	-	-	-	-	87	-
CCNC(=O)COC(=O)/C=C/c1ccccc1[N+](=O)[O-]	-	-	-	-	-	-

Screening results (PubChem BioAssay)
